Test results taken from ChEMBL document CHEMBL1961873, “Compounds: GSK PKIS; Assays: Nanosyn kinase panel” (2012).

Molecular target: Calcium/calmodulin-dependent protein kinase type II subunit delta (Homo sapiens) (UniProt Q13557);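 also: mean percent inhibition of CAMK2D, from screening of the GSK Published Kinase Inhibitor Set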
Conditions: at 1 µM

Calcium/calmodulin-dependent protein kinase type II subunit delta (Homo sapiens), sequence (Q13557 whole entry): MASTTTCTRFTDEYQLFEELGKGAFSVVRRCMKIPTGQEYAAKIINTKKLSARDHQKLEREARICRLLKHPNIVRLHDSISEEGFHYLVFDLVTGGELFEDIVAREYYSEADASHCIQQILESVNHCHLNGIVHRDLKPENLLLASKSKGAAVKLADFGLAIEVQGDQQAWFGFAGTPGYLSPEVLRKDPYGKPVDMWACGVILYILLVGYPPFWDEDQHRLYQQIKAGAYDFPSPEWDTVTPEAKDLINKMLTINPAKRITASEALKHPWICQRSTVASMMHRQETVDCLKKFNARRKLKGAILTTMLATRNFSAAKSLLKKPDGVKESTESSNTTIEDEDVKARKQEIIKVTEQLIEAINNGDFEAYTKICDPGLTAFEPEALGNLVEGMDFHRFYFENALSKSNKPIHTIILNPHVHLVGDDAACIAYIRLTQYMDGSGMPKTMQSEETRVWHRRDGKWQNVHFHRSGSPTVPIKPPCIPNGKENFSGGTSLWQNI

Structure (SMILES) | inhibition
COc1cc2ncn(-c3cc(OCCc4ccccc4)c(C(N)=O)s3)c2cc1OC | 3.66%
NS(=O)(=O)c1ccc(N/N=C2\C(=O)Nc3ccc(C(=O)NCCCn4ccnc4)cc32)cc1 | 8.04%
C/C(Nc1ccc(S(N)(=O)=O)cc1)=C1/C(=O)Nc2ccccc21 | 3.2%
O=C1Nc2ccc(I)cc2C1=Cc1cc(Br)c(O)c(Br)c1 | 9.08%
CN(c1ccc(NC(=O)Nc2c(Cl)cccc2Cl)cc1)c1ccnc(Nc2cccc(CS(C)(=O)=O)c2)n1 | -0.38%
CN(C)CCOc1ccc(-c2cc(-c3ccc4c(c3)CCC4=NO)c(-c3ccncc3)o2)cc1 | 2.18%
Cc1ccc(C(=O)NC2CCC2)cc1-c1ccc(C(=O)NCC2CC2)cc1 | 1.44%
COc1ccc(-c2ccc3c(NC(=O)C4CC4)n[nH]c3n2)cc1 | 1.7%
COc1ccc2ncn(-c3cc(O[C@H](C)c4ccccc4Cl)c(C(N)=O)s3)c2c1 | 4.15%
NS(=O)(=O)c1ccc(Nc2cc(-c3ccc(O)c(F)c3)n[nH]2)cc1 | 1.69%
COc1ccc(C2=C(N3CCc4ccccc43)C(=O)NC2=O)cc1 | 7.01%
COc1cc2ncn(-c3cc(OCc4cccs4)c(C(N)=O)s3)c2cc1OC | 2.97%
O=C(Nc1n[nH]c2nc(-c3ccc(O)cc3)c(Br)cc12)C1CC1 | 20.1%
COc1cc(Nc2ncc3c(C)nc(-c4cccc(Oc5ccccc5)c4)n3n2)cc(OC)c1OC | 3.83%
COc1cccc(/C=N/Nc2ncnc3c2cnn3-c2cccc(OC)c2)c1 | 6.18%
COc1cc(Nc2ncc(-c3ccccc3)o2)cc(OC)c1OC | 5.55%
COc1cc(N2CCN(C(C)C)CC2)ccc1Nc1nc(Nc2ccc(F)cc2C(=O)NC[C@@H](O)CO)c2cc[nH]c2n1 | 7.22%

Structure (SMILES) | inhibition
CS(=O)(=O)CCNCc1cc(-c2cc3c(Nc4ccc(OCc5cccc(F)c5)c(Cl)c4)ncnc3s2)cs1 | 7.4%
O=C(Nc1n[nH]c2cc(-c3ccccc3)ccc12)C1CC1 | 3.53%
CNC(=O)c1cncc(/C=C/c2c(C)cccc2C)c1 | 1.43%
NC(=O)Cc1ccccc1Oc1nccc(-c2c(-c3ccc(F)cc3)ncn2C2CCNCC2)n1 | 2.58%
COc1ccc2cc(-c3c(-c4ccncc4)nc(-c4ccc([S+](C)[O-])cc4C)n3C)ccc2c1 (stereo not drawn) | 0.45%
COc1ccc2cc(-c3c(-c4ccncc4)nc(-c4ccc(S(C)(=O)=O)cc4C)n3C)ccc2c1 | 3.21%
COc1cc2ncn(-c3cc(OCc4ccccc4C(F)(F)F)c(C(C)=O)s3)c2cc1OC | 1.91%
NC(=O)c1cc(-c2ccncc2)cc(-c2ccccc2)c1N | 4.63%
CN(C)c1ccc2c(c1)/C(=C/Nc1ccc(S(N)(=O)=O)cc1)C(=O)N2 | 15%
CCC(=O)Nc1ccc(C)c(-c2ccc(C(=O)NCC3CC3)cc2)c1 | 4.75%
Fc1ccc(-c2c(-c3ccncc3)nc3n2CCS3)cc1 | 2.01%
CN1CCN(CCCNc2nc3ccc(Oc4ccc(NC(=O)Nc5cc(C(F)(F)F)ccc5F)cc4)cc3[nH]2)CC1 | 6.84%
c1ccc(-c2n[nH]cc2-c2ccnc(-c3ccc(OCCN4CCOCC4)cc3)c2)nc1 | -0.13%
Fc1ccc(-c2nc3n(c2-c2ccncc2)CCS3)cc1 | 4.28%
Fc1ccc(-c2ncn(CCCN3CCOCC3)c2-c2ccncc2)cc1 | 2.85%
O=C(Nc1ccc(Oc2ccc3[nH]c(NC(=O)c4ccccc4)nc3c2)cc1)Nc1cc(C(F)(F)F)ccc1F | 4.57%
Cc1nnc(-c2ccc(C)c(-c3ccc(C(=O)NCc4ccc(Cl)cc4)cc3)c2)o1 | 2.68%

Molecular target: T1, Calcium/calmodulin-dependent protein kinase type IV (Homo sapiens) (UniProt Q16566);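 also: each value is a mean inhibition of CAMK4, part of the GSK PKIS kinase screening panel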
T1 sequence (whole entry): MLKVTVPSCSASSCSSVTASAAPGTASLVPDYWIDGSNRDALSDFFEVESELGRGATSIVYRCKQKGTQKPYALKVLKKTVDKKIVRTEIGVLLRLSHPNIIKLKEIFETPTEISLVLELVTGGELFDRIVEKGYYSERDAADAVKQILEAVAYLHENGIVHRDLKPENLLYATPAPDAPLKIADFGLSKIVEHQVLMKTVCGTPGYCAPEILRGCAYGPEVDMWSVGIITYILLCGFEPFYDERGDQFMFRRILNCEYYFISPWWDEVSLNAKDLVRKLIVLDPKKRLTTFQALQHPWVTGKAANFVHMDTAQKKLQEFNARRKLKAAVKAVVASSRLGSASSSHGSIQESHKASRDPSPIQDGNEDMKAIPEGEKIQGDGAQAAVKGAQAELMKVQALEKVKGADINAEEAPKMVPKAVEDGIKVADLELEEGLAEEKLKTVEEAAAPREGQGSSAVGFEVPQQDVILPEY
Conditions: at 0.1 µM

Structure (SMILES) | inhibition
COc1cc2ncn(-c3cc(OCCc4ccccc4)c(C(N)=O)s3)c2cc1OC | 1.62%
NS(=O)(=O)c1ccc(N/N=C2\C(=O)Nc3ccc(C(=O)NCCCn4ccnc4)cc32)cc1 | -1.35%
C/C(Nc1ccc(S(N)(=O)=O)cc1)=C1/C(=O)Nc2ccccc21 | -2.35%
O=C1Nc2ccc(I)cc2C1=Cc1cc(Br)c(O)c(Br)c1 | 0.52%
CN(c1ccc(NC(=O)Nc2c(Cl)cccc2Cl)cc1)c1ccnc(Nc2cccc(CS(C)(=O)=O)c2)n1 | -1.59%
CN(C)CCOc1ccc(-c2cc(-c3ccc4c(c3)CCC4=NO)c(-c3ccncc3)o2)cc1 | -0.94%
Cc1ccc(C(=O)NC2CCC2)cc1-c1ccc(C(=O)NCC2CC2)cc1 | 0.4%
COc1ccc(-c2ccc3c(NC(=O)C4CC4)n[nH]c3n2)cc1 | -1.51%
COc1ccc2ncn(-c3cc(O[C@H](C)c4ccccc4Cl)c(C(N)=O)s3)c2c1 | -2.83%
NS(=O)(=O)c1ccc(Nc2cc(-c3ccc(O)c(F)c3)n[nH]2)cc1 | 0.82%
COc1ccc(C2=C(N3CCc4ccccc43)C(=O)NC2=O)cc1 | 0.45%
COc1cc2ncn(-c3cc(OCc4cccs4)c(C(N)=O)s3)c2cc1OC | -3.4%
O=C(Nc1n[nH]c2nc(-c3ccc(O)cc3)c(Br)cc12)C1CC1 | -0.14%
COc1cc(Nc2ncc3c(C)nc(-c4cccc(Oc5ccccc5)c4)n3n2)cc(OC)c1OC | 1.65%
COc1cccc(/C=N/Nc2ncnc3c2cnn3-c2cccc(OC)c2)c1 | -0.53%
COc1cc(Nc2ncc(-c3ccccc3)o2)cc(OC)c1OC | -4.13%
COc1cc(N2CCN(C(C)C)CC2)ccc1Nc1nc(Nc2ccc(F)cc2C(=O)NC[C@@H](O)CO)c2cc[nH]c2n1 | -2.03%

Structure (SMILES) | inhibition
CS(=O)(=O)CCNCc1cc(-c2cc3c(Nc4ccc(OCc5cccc(F)c5)c(Cl)c4)ncnc3s2)cs1 | -2.05%
O=C(Nc1n[nH]c2cc(-c3ccccc3)ccc12)C1CC1 | -1.93%
CNC(=O)c1cncc(/C=C/c2c(C)cccc2C)c1 | 2.28%
NC(=O)Cc1ccccc1Oc1nccc(-c2c(-c3ccc(F)cc3)ncn2C2CCNCC2)n1 | 0.99%
COc1ccc2cc(-c3c(-c4ccncc4)nc(-c4ccc([S+](C)[O-])cc4C)n3C)ccc2c1 (stereo not drawn) | 0.58%
COc1ccc2cc(-c3c(-c4ccncc4)nc(-c4ccc(S(C)(=O)=O)cc4C)n3C)ccc2c1 | 0.37%
COc1cc2ncn(-c3cc(OCc4ccccc4C(F)(F)F)c(C(C)=O)s3)c2cc1OC | -0.3%
NC(=O)c1cc(-c2ccncc2)cc(-c2ccccc2)c1N | 0.2%
CN(C)c1ccc2c(c1)/C(=C/Nc1ccc(S(N)(=O)=O)cc1)C(=O)N2 | 0.96%
CCC(=O)Nc1ccc(C)c(-c2ccc(C(=O)NCC3CC3)cc2)c1 | -0.67%
Fc1ccc(-c2c(-c3ccncc3)nc3n2CCS3)cc1 | 1.18%
CN1CCN(CCCNc2nc3ccc(Oc4ccc(NC(=O)Nc5cc(C(F)(F)F)ccc5F)cc4)cc3[nH]2)CC1 | 1.94%
c1ccc(-c2n[nH]cc2-c2ccnc(-c3ccc(OCCN4CCOCC4)cc3)c2)nc1 | -0.9%
Fc1ccc(-c2nc3n(c2-c2ccncc2)CCS3)cc1 | 0.62%
Fc1ccc(-c2ncn(CCCN3CCOCC3)c2-c2ccncc2)cc1 | 1.75%
O=C(Nc1ccc(Oc2ccc3[nH]c(NC(=O)c4ccccc4)nc3c2)cc1)Nc1cc(C(F)(F)F)ccc1F | -0.56%
Cc1nnc(-c2ccc(C)c(-c3ccc(C(=O)NCc4ccc(Cl)cc4)cc3)c2)o1 | 0.34%
